# Many of the other results were omitted from the sample, so the strongest signals are more common in it than they were.
# B1: GS7807Q-bfa-507-19-507 (Bacteroides fragilis) (protein)
# chain: ASCNKFDDLNTNPDAATKVTAPMLATKLILNITQQGSAKNFVYHSMLSKQIAWSENASDEQYNLFGRTDFDGYTILTNCQKMVDAANEGDKDSYAALAKFMKAYKLFYKSLEVGDIPYSDALKGEEGVQKPKYDTQKEVMRQVLEDLEEAYTLFSSGSDFDGDPIFGGDTENWKKTVVAFELKVLTHLCKKDTDADLKVKERFARLVSSGSLMTSNADNFQLVYSNKAGQLYPFYYTQNKHSDYLMMSSVIIDNLKKFNDYRMFYYASPAKAQTDKGIKDSEWDAYLSIDPSDSYSNISVLYGKGEFCLANLRYTRVPEGEPLMRLSYAEQNFILAEGAVRGWISEDASTYYKKGIEASMNFIADNTPDKEEYTHGRTITQEYIQEYLAQPVIQLSGDKEKDLEMILLQRYLASFLQHPYDAYYDYRRTGYPVLPINPSTNLNTEKNKIPTRWMYPEAEFSYNPDNANEAVQRQYNGSDDVNKLMWILQ
# How the values were obtained:
# Experiment in all cases: glycan array binding signal (z-score within array); higher = stronger binding
# Details in all cases: glycan notation: IUPAC condensed, linker removed
# Fuc(a1-2)Gal(b1-3)GalNAc = molecular target: Fuc(a1-2)Gal(b1-3)GalNAc
# Outline: (§1)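 From the Consortium for Functional Glycomics database, 3228 arrays were curated, keeping only those whose protein sequence was available. Binding is given as a within-array Z-score averaged across arrays sharing a protein sequence and across linkers. Negative Z-scores can be read as non-binding.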
# [1] = molecular target: Fuc(a1-2)Gal(b1-3)GalNAc(a1-3)[Fuc(a1-2)]Gal(b1-4)Glc
# Outline: as §1
# [2] = molecular target: Fuc(a1-2)Gal(b1-4)GlcNAc(b1-2)Man(a1-3)[Fuc(a1-2)Gal(b1-4)GlcNAc(b1-2)Man(a1-6)]Man(b1-4)GlcNAc(b1-4)GlcNAc
# Outline: as §1
# [3] = molecular target: Fuc(a1-2)Gal(b1-4)GlcNAc(b1-3)[Fuc(a1-3)[Gal(b1-4)]GlcNAc(b1-6)]Gal(b1-4)Glc
# Outline: as §1
# [4] = molecular target: Fuc(a1-2)Gal(b1-4)GlcNAc(b1-6)GalNAc
# Outline: as §1
# [5] = molecular target: Fuc(a1-2)Gal(b1-4)[Fuc(a1-3)]GlcNAc(b1-3)GalNAc
# Outline: as §1
# [6] = molecular target: Fuc(a1-2)Gal3S(b1-4)GlcNAc
# Outline: as §1
# [7] = molecular target: Fuc(a1-2)[Gal(a1-3)]Gal(b1-4)GlcNAc(b1-2)Man
# Outline: as §1
# [8] = molecular target: Fuc(a1-2)[Gal(a1-3)]Gal(b1-4)[Fuc(a1-3)]Glc
# Outline: as §1
# [9] = molecular target: Fuc(a1-2)[GalNAc(a1-3)]Gal(b1-3)GlcNAc(b1-6)GalNAc
# Outline: as §1
# [10] = molecular target: Fuc(a1-2)[GalNAc(a1-3)]Gal(b1-4)GlcNAc(b1-2)Man(a1-3)[Fuc(a1-2)[GalNAc(a1-3)]Gal(b1-4)GlcNAc(b1-2)Man(a1-6)]Man(b1-4)GlcNAc(b1-4)[Fuc(a1-6)]GlcNAc
# Outline: as §1
# [11] = molecular target: Fuc(a1-3)[Gal(b1-4)]GlcNAc(b1-2)Man(a1-3)[Fuc(a1-3)[Gal(b1-4)]GlcNAc(b1-2)Man(a1-6)]Man(b1-4)GlcNAc(b1-4)[Fuc(a1-6)]GlcNAc
# Outline: as §1
# [12] = molecular target: Fuc(a1-3)[Gal(b1-4)]GlcNAc6S
# Outline: as §1
# [13] = molecular target: Gal(a1-3)Gal(b1-4)GlcNAc(b1-2)Man(a1-3)[Gal(a1-3)Gal(b1-4)GlcNAc(b1-2)Man(a1-6)]Man(b1-4)GlcNAc(b1-4)GlcNAc
# Outline: as §1
# [14] = molecular target: Gal(a1-3)Gal(b1-4)[Fuc(a1-3)]GlcNAc
# Outline: as §1
# Gal(a1-3)GalNAc = molecular target: Gal(a1-3)GalNAc
# Outline: as §1
# [15] = molecular target: Gal(a1-3)[Gal(a1-4)]Gal(b1-4)GlcNAc
# Outline: as §1
# [16] = molecular target: Gal(a1-4)Gal(b1-4)GlcNAc(b1-3)Gal(b1-4)Glc
# Outline: as §1
# Gal(b1-3)GalNAc(b1-3)Gal = molecular target: Gal(b1-3)GalNAc(b1-3)Gal
# Outline: as §1
# Gal(b1-3)GlcNAc(b1-2)Man = molecular target: Gal(b1-3)GlcNAc(b1-2)Man
# Outline: as §1
# [17] = molecular target: Gal(b1-3)GlcNAc(b1-2)[Gal(b1-3)GlcNAc(b1-6)]Man(a1-6)[Gal(b1-3)GlcNAc(b1-2)Man(a1-3)]Man(b1-4)GlcNAc(b1-4)GlcNAc
# Outline: as §1
# [18] = molecular target: Gal(b1-3)GlcNAc(b1-3)Gal(b1-4)GlcNAc(b1-3)Gal(b1-4)GlcNAc(b1-2)[Gal(b1-3)GlcNAc(b1-3)Gal(b1-4)GlcNAc(b1-3)Gal(b1-4)GlcNAc(b1-6)]Man(a1-6)[Gal(b1-3)GlcNAc(b1-3)Gal(b1-4)GlcNAc(b1-3)Gal(b1-4)GlcNAc(b1-2)Man(a1-3)]Man(b1-4)GlcNAc(b1-4)[Fuc(a1-6)]GlcNAc
# Outline: as §1
# [19] = molecular target: Gal(b1-3)GlcNAc(b1-3)Gal(b1-4)GlcNAc(b1-6)[Gal(b1-3)GlcNAc(b1-3)]Gal(b1-4)Glc
# Outline: as §1
# [20] = molecular target: Gal(b1-3)[Fuc(a1-4)]GlcNAc(b1-2)Man(a1-3)[Gal(b1-3)[Fuc(a1-4)]GlcNAc(b1-2)Man(a1-6)]Man(b1-4)GlcNAc(b1-4)[Fuc(a1-6)]GlcNAc
# Outline: as §1
# [21] = molecular target: Gal(b1-4)GalNAc(b1-3)[Fuc(a1-2)]Gal(b1-4)GlcNAc
# Outline: as §1
# Gal(b1-4)GlcNAc(b1-2)Man = molecular target: Gal(b1-4)GlcNAc(b1-2)Man
# Outline: as §1
# [22] = molecular target: Gal(b1-4)GlcNAc(b1-2)Man(a1-6)Man(b1-4)GlcNAc(b1-4)GlcNAc
# Outline: as §1
# [23] = molecular target: Gal(b1-4)GlcNAc(b1-2)[Gal(b1-4)GlcNAc(b1-6)]Man(a1-6)[GlcNAc(b1-4)][Gal(b1-4)GlcNAc(b1-2)[Gal(b1-4)GlcNAc(b1-4)]Man(a1-3)]Man(b1-4)GlcNAc(b1-4)[Fuc(a1-6)]GlcNAc
# Outline: as §1
# [24] = molecular target: Gal(b1-4)GlcNAc(b1-3)Gal(b1-4)GlcNAc(b1-2)Man(a1-3)[Gal(b1-4)GlcNAc(b1-3)Gal(b1-4)GlcNAc(b1-2)Man(a1-6)]Man(b1-4)GlcNAc(b1-4)GlcNAc
# Outline: as §1
# [25] = molecular target: Gal(b1-4)GlcNAc(b1-3)Gal(b1-4)GlcNAc(b1-3)Gal(b1-4)GlcNAc
# Outline: as §1
binder,measurement,setting,value
B1,glycan array binding signal (z-score),Fuc(a1-2)Gal(b1-3)GalNAc,-1.06
same,glycan array binding signal (z-score),[1],-0.063
same,glycan array binding signal (z-score),[2],6.11
same,glycan array binding signal (z-score),[3],0.636
same,glycan array binding signal (z-score),[4],4.43
same,glycan array binding signal (z-score),[5],1.5
same,glycan array binding signal (z-score),[6],-0.3
same,glycan array binding signal (z-score),[7],-0.226
same,glycan array binding signal (z-score),[8],1.42
same,glycan array binding signal (z-score),[9],-0.083
same,glycan array binding signal (z-score),[10],-0.243
same,glycan array binding signal (z-score),[11],-0.03
same,glycan array binding signal (z-score),[12],-1.03
same,glycan array binding signal (z-score),[13],3.33
same,glycan array binding signal (z-score),[14],0.431
same,glycan array binding signal (z-score),Gal(a1-3)GalNAc,-0.197
same,glycan array binding signal (z-score),[15],0.361
same,glycan array binding signal (z-score),[16],-0.723
same,glycan array binding signal (z-score),Gal(b1-3)GalNAc(b1-3)Gal,0.094
same,glycan array binding signal (z-score),Gal(b1-3)GlcNAc(b1-2)Man,-0.443
same,glycan array binding signal (z-score),[17],0.94
same,glycan array binding signal (z-score),[18],3.08
same,glycan array binding signal (z-score),[19],3.63
same,glycan array binding signal (z-score),[20],3.07
same,glycan array binding signal (z-score),[21],0.8
same,glycan array binding signal (z-score),Gal(b1-4)GlcNAc(b1-2)Man,0.859
same,glycan array binding signal (z-score),[22],0.767
same,glycan array binding signal (z-score),[23],-0.993
same,glycan array binding signal (z-score),[24],3.08
same,glycan array binding signal (z-score),[25],0.693
